Results taken from PubChem BioAssay.
Results with a measured potency or affinity are listed apart. Inconclusive results are not listed. Active and inactive are the calls of the source. Unless noted, how the calls were made is not given here.

Tests used:
[1] = cytotoxicity in PAX8-dependent RMG-1 cells, dose response, cell-based, cherry-pick (AID 687029;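 active means signal drop whose fitted half-maximal concentration is at most twice the top valid dose, in every test run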;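 further: cells exposed to compound for 96 hours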)
[2] = cytotoxicity in IOSE-T80 ovarian epithelial cells, dose response, selectivity assay for PAX8 inhibitor project, cell-based, cherry-pick (AID 687032;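 active means fitted half-maximal concentration for viability loss no higher than twice the top valid dose, in every repeat run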;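 further: cells exposed to compound for 96 h before reading; 0% = neutral control wells and -100% = 2 µM mitoxantrone kill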)
[3] = inhibitors of CMV-promoter luciferase reporter, dose response, counter-screen for Pax8 inhibitor project, cell-based, HEK293, luminescence, dry powder (AID 743020;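 active means signal-lowering compounds whose fitted half-maximal concentration is at or below twice the top tested dose in every run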;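 further: HEK293 cells stably expressing the CMV luciferase reporter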)
[4] = non-specific cell cytotoxicity, dose response, cytotoxicity control for PAX8 inhibitor project, plate reader, dry powder samples (AID 743021)
[5] = IGROV1 ovarian cancer cell cytotoxicity, dose response, PAX8 inhibitor project, plate reader, dry powder samples (AID 743043);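 further: more negative means fewer viable cells or more cytotoxicity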
[6] = A2780 ovarian cancer cell cytotoxicity, dose response, cytotoxicity control, plate reader, dry powder samples (AID 743046);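 further: 0% = neutral control wells and -100% = cytotoxic reference compound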
[7] = IOSE-T80 ovarian epithelial cell cytotoxicity, dose response, cytotoxicity control for PAX8 inhibitor project, plate reader, dry powder samples (AID 743045);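 further: 0% = neutral control median and -100% = positive control median; more negative values mean more cell killing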
[8] = cytotoxicity in OVCAR8 ovarian cancer cells, dose response, PAX8 project, cell-based, plate reader, dry powder samples (AID 743197)
[9] = NIH:OVCAR-3 ovarian cancer cell cytotoxicity, dose response, PAX8 inhibitor project, plate reader, dry powder samples (AID 743044); conditions: max activity: at 35 µM, hits give low values unless noted

C[C@@H]1CCCCO[C@H](CN(C)Cc2ccc(C(=O)Nc3ccccc3N)cc2)[C@@H](C)CN([C@@H](C)CO)C(=O)c2cc(NS(=O)(=O)c3ccc(Cl)cc3)ccc2O1
inactive: outcome [1] | outcome [2] | outcome [3] | outcome [4] | outcome [5] | outcome [6]

COc1cccc(-c2ccc3c(c2)[C@H]2[C@H](CCN2C(=O)NC2CCCCC2)[C@@H](CO)N3C)c1
inactive: outcome [1] | outcome [2] | outcome [3] | outcome [4] | outcome [5] | outcome [7] | outcome [8]

CC(C)(C)S(=O)N1Cc2cc(C(=O)NCCCN3CCOCC3)nc(-c3cccc(C#CCC4CCCC4)c3)c2[C@@H]1CCO (stereo partly specified)
inactive: outcome [1] | outcome [2] | outcome [3] | outcome [4] | outcome [5] | outcome [7] | outcome [8]

C[C@@H]1CN([C@H](C)CO)C(=O)c2cc(NC(=O)Nc3ccc(F)cc3)ccc2O[C@@H](C)CCCCO[C@H]1CN(C)C(=O)NC1CCCCC1
inactive: outcome [1] | outcome [2] | outcome [3] | outcome [4] | outcome [5] | outcome [7] | outcome [6] | outcome [8]

C[C@H]1CN([C@@H](C)CO)S(=O)(=O)c2ccc(C#Cc3ccc(F)cc3)cc2O[C@@H]1CN(C)C(=O)NC1CCCCC1
inactive: outcome [1] | outcome [2] | outcome [3] | outcome [4] | outcome [5] | outcome [7] | outcome [6] | outcome [8]

O=C(C[C@@H]1CC[C@@H]2[C@H](COC[C@@H](O)CN2S(=O)(=O)c2cccc(Cl)c2)O1)Nc1ccc(-c2ccccc2)cc1
inactive: outcome [1] | outcome [2] | outcome [3] | outcome [4] | outcome [5] | outcome [7] | outcome [6] | outcome [8]

C[C@H](CO)N1C[C@H](C)[C@H](CN(C)Cc2ccc(Cl)c(Cl)c2)OCCCC[C@H](C)Oc2ccc(NS(=O)(=O)c3ccc(F)cc3)cc2C1=O
inactive: outcome [1] | outcome [2] | outcome [3] | outcome [4] | outcome [5] | outcome [7] | outcome [6] | outcome [8]

C[C@@H]1CN([C@@H](C)CO)C(=O)c2cc(NS(=O)(=O)c3cccs3)ccc2O[C@@H](C)CCCCO[C@H]1CN(C)Cc1ccc(C(F)(F)F)cc1
inactive: outcome [1] | outcome [2] | outcome [3] | outcome [4] | outcome [5] | outcome [7] | outcome [6] | outcome [8]

O=C(C[C@@H]1C[C@@H]2c3cc(NC(=O)Cc4ccncc4)ccc3O[C@@H]2[C@H](CO)O1)NCc1ccc(-c2ccccc2)cc1
inactive: outcome [1] | outcome [2] | outcome [3] | outcome [4] | outcome [5] | outcome [7] | outcome [6] | outcome [8]

CC(C)NC(=O)N(C)C[C@H]1OCCCC[C@H](C)Oc2ccc(NC(=O)Nc3ccc(C(F)(F)F)cc3)cc2C(=O)N([C@H](C)CO)C[C@@H]1C
inactive: outcome [1] | outcome [2] | outcome [3] | outcome [4] | outcome [5] | outcome [7] | outcome [6] | outcome [8]

Cc1ccc(-c2ccc([C@H]3[C@@H](CO)N4CCCCN(C(=O)Nc5cccc(F)c5)C[C@H]34)cc2)cc1
inactive: outcome [1] | outcome [2] | outcome [3] | outcome [4] | outcome [5] | outcome [7] | outcome [8]

COc1ccc(-c2ccc3c(c2)[C@H]2[C@H](CCN2S(=O)(=O)c2ccc(OC)cc2)[C@@H](CO)N3C)cc1
inactive: outcome [1] | outcome [2] | outcome [3] | outcome [4] | outcome [5] | outcome [6]

C[C@H](O)C#Cc1ccc2c(c1)O[C@@H](CN(C)Cc1ccc(-c3ccccc3)cc1)[C@H](C)CN([C@H](C)CO)S2(=O)=O
inactive: outcome [1] | outcome [2] | outcome [3] | outcome [4] | outcome [5] | outcome [6]

COc1ccccc1-c1ccc2c(c1)[C@@H]1[C@@H](CCN1S(=O)(=O)c1ccccc1F)[C@H](CO)N2
inactive: outcome [1] | outcome [2] | outcome [3] | outcome [4] | outcome [5] | outcome [7] | outcome [6] | outcome [8]

COc1ccc(S(=O)(=O)Nc2ccc3c(c2)C(=O)N([C@@H](C)CO)C[C@@H](C)[C@@H](CN(C)Cc2ccc(C(F)(F)F)cc2)OCCCC[C@@H](C)O3)cc1
inactive: outcome [1] | outcome [2] | outcome [3] | outcome [4] | outcome [5] | outcome [6]

C[C@H](CO)N1C[C@H](C)[C@@H](CN(C)Cc2ccc(C(F)(F)F)cc2)OCCCC[C@H](C)Oc2ccc(NC(=O)Cc3ccccc3)cc2C1=O
inactive: outcome [1] | outcome [2] | outcome [3] | outcome [4] | outcome [5] | outcome [7] | outcome [6] | outcome [8]

C[C@H]1CCCCO[C@@H](CN(C)Cc2ccc3c(c2)OCO3)[C@@H](C)CN([C@@H](C)CO)C(=O)c2cc(NC(=O)Nc3ccc(F)cc3)ccc2O1
inactive: outcome [1] | outcome [2] | outcome [3] | outcome [4] | outcome [5] | outcome [7] | outcome [6] | outcome [8]

C[C@@H]1CCCCO[C@H](CN(C)Cc2ccccc2)[C@H](C)CN([C@@H](C)CO)C(=O)c2cc(NC(=O)Nc3ccc(C(F)(F)F)cc3)ccc2O1
inactive: outcome [1] | outcome [2] | outcome [3] | outcome [4] | outcome [5] | outcome [6] | outcome [8]

C[C@@H]1CN([C@@H](C)CO)C(=O)Cc2cc(NC(=O)Nc3ccc(C(F)(F)F)cc3)ccc2O[C@H]1CN(C)C(=O)NC1CCCCC1
inactive: outcome [1] | outcome [2] | outcome [3] | outcome [4] | outcome [5] | outcome [7] | outcome [6] | outcome [8]

C[C@@H]1CN([C@H](C)CO)C(=O)c2cc(NS(=O)(=O)c3ccc(Cl)cc3)ccc2O[C@@H](C)CCCCO[C@@H]1CN(C)Cc1ccc(Cl)c(Cl)c1
inactive: outcome [1] | outcome [2] | outcome [3] | outcome [4] | outcome [5] | outcome [7] | outcome [8]

Cc1cccc(S(=O)(=O)N2CC[C@@H]3[C@H]2c2cc(C4=CCCCC4)ccc2N[C@@H]3CO)c1
inactive: outcome [1] | outcome [2] | outcome [3] | outcome [4] | max activity [9] 9.72% [at 4.2 µM, hits give low values] | outcome [7]

Cc1ccc(S(=O)(=O)Nc2ccc3c(c2)C(=O)N([C@H](C)CO)C[C@@H](C)[C@@H](CN(C)Cc2ccc4c(c2)OCO4)OCCCC[C@@H](C)O3)cc1
inactive: outcome [1] | outcome [2] | outcome [3] | outcome [4] | outcome [5] | outcome [7] | outcome [8]

C[C@H]1CN([C@@H](C)CO)C(=O)c2c(c3ccccc3n2C)-c2ccccc2CO[C@@H]1CN(C)S(=O)(=O)c1ccsc1
inactive: outcome [1] | outcome [2] | outcome [3] | outcome [4] | outcome [5] | outcome [7] | outcome [8]

COc1ccccc1S(=O)(=O)N1CC[C@H]2[C@@H](CO)N(C)c3ccc(-c4ccc(C#N)cc4)cc3[C@H]21
inactive: outcome [1] | outcome [2] | outcome [3] | outcome [4] | outcome [5] | outcome [7] | outcome [8]

C[C@H](CO)N1C[C@H](C)[C@H](CN(C)CC2CCCCC2)Oc2ccc(NS(=O)(=O)c3ccc(Cl)cc3)cc2CC1=O
inactive: outcome [1] | outcome [2] | outcome [3] | outcome [4] | outcome [5] | outcome [7] | outcome [6] | outcome [8]

C[C@@H]1CCCCO[C@H](CN(C)Cc2ccc(C(F)(F)F)cc2)[C@H](C)CN([C@@H](C)CO)C(=O)c2cc(NC(=O)c3ccccc3)ccc2O1
inactive: outcome [1] | outcome [2] | outcome [3] | outcome [4] | outcome [5] | outcome [6]

C[C@@H]1CCCCO[C@@H](CN(C)S(=O)(=O)c2ccc(Cl)cc2)[C@H](C)CN([C@@H](C)CO)C(=O)c2cc(N(C)C)ccc2O1
inactive: outcome [1] | outcome [2] | outcome [3] | outcome [4] | outcome [5] | outcome [7] | outcome [6] | outcome [8]

COc1cccc(S(=O)(=O)N2CCCCN3[C@@H](CO)[C@@H](c4ccc(C#CCC(C)C)cc4)[C@@H]3C2)c1
inactive: outcome [1] | outcome [2] | outcome [3] | outcome [4] | outcome [5] | outcome [7] | outcome [6] | outcome [8]

C[C@@H]1CN([C@H](C)CO)S(=O)(=O)c2ccc(C#Cc3ccc(F)cc3)cc2O[C@H]1CN(C)C(=O)NC1CCCCC1
inactive: outcome [1] | outcome [2] | outcome [3] | outcome [4] | outcome [5] | outcome [7] | outcome [6] | outcome [8]

C[C@@H]1CCCCO[C@@H](CN(C)Cc2ccc(C(F)(F)F)cc2)[C@H](C)CN([C@@H](C)CO)C(=O)c2cc(NC(=O)Nc3ccc(F)cc3)ccc2O1
inactive: outcome [1] | outcome [2] | outcome [3] | outcome [4] | outcome [5] | outcome [7] | outcome [6] | outcome [8]

C[C@@H]1CN([C@H](C)CO)C(=O)c2cc(NS(=O)(=O)c3ccc(Cl)cc3)ccc2O[C@@H](C)CCCCO[C@H]1CN(C)S(=O)(=O)c1ccc(F)cc1
inactive: outcome [1] | outcome [2] | outcome [3] | outcome [4] | max activity [9] 26.2% [at 1 µM, hits give low values] | outcome [7]

O=C(Nc1ccc(F)cc1)N[C@H]1CC[C@H](CCNC(=O)c2cc(Cl)cc(Cl)c2)O[C@H]1CO
inactive: outcome [1] | outcome [2] | outcome [3] | outcome [4] | outcome [5] | outcome [7] | outcome [6] | outcome [8]

C[C@@H]1CN([C@H](C)CO)C(=O)c2cc(NS(=O)(=O)c3cccs3)ccc2O[C@@H](C)CCCCO[C@@H]1CN(C)Cc1ccc(C(F)(F)F)cc1
inactive: outcome [1] | outcome [2] | outcome [3] | outcome [4] | outcome [5] | outcome [7] | outcome [6] | outcome [8]

C[C@@H]1CN([C@H](C)CO)C(=O)c2cccc(NC(=O)Nc3cccc4ccccc34)c2O[C@H]1CN(C)C(=O)Nc1ccc(C(F)(F)F)cc1
inactive: outcome [1] | outcome [2] | outcome [3] | outcome [4] | outcome [5] | outcome [7] | outcome [6] | outcome [8]

C[C@@H]1CCCCO[C@H](CN(C)Cc2ccc(C(F)(F)F)cc2)[C@H](C)CN([C@@H](C)CO)C(=O)c2cc(NC(=O)Nc3ccc4c(c3)OCO4)ccc2O1
inactive: outcome [1] | outcome [2] | outcome [3] | outcome [4] | outcome [7]

C[C@@H]1CN([C@H](C)CO)C(=O)c2cc(NC(=O)CCC(F)(F)F)ccc2O[C@@H](C)CCCCO[C@@H]1CN(C)Cc1ccc(Cl)c(Cl)c1
inactive: outcome [1] | outcome [2] | outcome [3] | outcome [4] | outcome [7]

C[C@@H]1CN([C@H](C)CO)C(=O)c2cc(NC(=O)Nc3ccc(C(F)(F)F)cc3)ccc2O[C@@H](C)CCCCO[C@@H]1CN(C)Cc1ccc2c(c1)OCO2
inactive: outcome [1] | outcome [2] | outcome [3] | outcome [4] | outcome [7] | outcome [6]

Cc1ccc(S(=O)(=O)Nc2ccc3c(c2)C(=O)N([C@@H](C)CO)C[C@H](C)[C@@H](CN(C)Cc2ccc(C(F)(F)F)cc2)OCCCC[C@@H](C)O3)cc1
inactive: outcome [1] | outcome [2] | outcome [3] | outcome [4] | outcome [7] | outcome [6]

O=C1CN(S(=O)(=O)Cc2ccccc2)C[C@@H]2[C@@H](c3ccc(C#CC4CC4)cc3)[C@@H](CO)N12
inactive: outcome [1] | outcome [2] | outcome [3] | outcome [4] | outcome [7] | activity change, negative = cytotoxicity [6] 19% [at 8 µM]

COc1ccccc1S(=O)(=O)N(C)C[C@H]1Oc2cc(C#CCC3CCCC3)ccc2S(=O)(=O)N([C@H](C)CO)C[C@H]1C
inactive: outcome [1] | outcome [2] | outcome [3] | outcome [4] | outcome [7]

O=C(C1CCCC1)N1CC[C@@H]2[C@H](CO)Nc3ccc(C4=CCCCC4)cc3[C@@H]21
inactive: outcome [1] | outcome [2] | outcome [3] | outcome [4] | outcome [7] | outcome [6]

COc1cccc2sc(N(CCCN(C)C)C(=O)CCS(=O)(=O)c3ccccc3)nc12
inactive: outcome [1] | outcome [2] | outcome [3] | outcome [4] | outcome [7] | outcome [6]

O=C(c1cc(-c2cccs2)on1)N1CCN(C(c2ccccc2)c2ccccc2)CC1
inactive: outcome [1] | outcome [2] | outcome [3] | outcome [4] | outcome [7] | outcome [6]

COc1ccc2c3c(n(C)c2c1)[C@H](CO)N(C(=O)Nc1ccc(F)cc1)CC31CCN(C(=O)c2ccc3c(c2)OCO3)CC1
inactive: outcome [1] | outcome [2] | outcome [3] | outcome [4] | outcome [7]
